Compound activity: PubChem BioAssay, The Scripps Research Institute Molecular Screening Center
FBW7 act: human FBW7 E3 ligase activation, primary screen. Q969H0. AlphaScreen FBW7–phospho-cyclin E peptide binding, activator screen. normalized activity (activation), % at 26.1 µM. 650,000 tested, 0.13% active; in the data active means normalized activity above about 1.9%;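 further: purified mutant Fbw7 with reduced substrate affinity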
MITF primary: blocks human microphthalmia-associated transcription factor. inhibition, % at 2.6 µM. 650,000 tested, 0.91% active. O75030. AlphaScreen MITF homodimerization, bead proximity signal; in the data active means inhibition above about 50%;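 further: 0% = vehicle wells with protein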
Target sequence (O75030 whole entry, looked up): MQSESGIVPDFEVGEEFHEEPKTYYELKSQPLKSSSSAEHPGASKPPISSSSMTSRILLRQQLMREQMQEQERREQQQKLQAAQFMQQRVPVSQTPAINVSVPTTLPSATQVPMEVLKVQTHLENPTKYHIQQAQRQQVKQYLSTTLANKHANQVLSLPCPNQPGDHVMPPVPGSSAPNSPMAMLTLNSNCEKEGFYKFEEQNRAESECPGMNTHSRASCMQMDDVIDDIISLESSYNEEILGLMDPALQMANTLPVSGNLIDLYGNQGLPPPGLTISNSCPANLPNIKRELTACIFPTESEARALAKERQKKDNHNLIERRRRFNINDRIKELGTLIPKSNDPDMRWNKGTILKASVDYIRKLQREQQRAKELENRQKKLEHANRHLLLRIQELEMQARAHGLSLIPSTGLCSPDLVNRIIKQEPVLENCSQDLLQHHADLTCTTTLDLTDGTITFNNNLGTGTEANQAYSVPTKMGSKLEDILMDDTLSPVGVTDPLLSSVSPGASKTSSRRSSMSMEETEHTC
GPR151 activ: activators of human GPR151 | 650,000 tested, 1% active | AID 1508602 | PathHunter beta-arrestin GPR151 cells, luminescence | Q8TDV0 | activation, % at 11.2 µM; in the data active means activation above about 4.9%;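 further: 0% = median of compound wells and 100% = cells with positive control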
TEAD-YAP block: TEAD-YAP interaction inhibition; 640,000 tested, 1.4% active; inhibition, % at 9.12 µM; HEK-TIYL cells, TEAD-Gal4/YAP UAS-luciferase luminescence; in the data active means inhibition above about 32%;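 further: 0% = median of test compound wells and 100% = reference inhibitor wells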
Active calls of the source: *; . = no result given; ! = repeats disagree. Hits are enriched below; roughly 3.5% of the tested compounds scored in any of these assays.

SMILES | FBW7 act | MITF primary | GPR151 activ | TEAD-YAP block
Nc1nnc(CCOCCc2nnc(N)s2)s1 | 0 | 0 | -1 | 0
Cc1ccc(/C=C2/SC(=O)NC2=S)o1 | 0 | 76* | 1 | -5
O=C(NC(=S)Nc1ccc(Cc2ccncc2)cc1)c1cccc(Cl)c1 | 0 | -2 | 0 | 1
O=C1N[C@@H](Cc2ccc(Cl)cc2)C(=O)N2C[C@@H](NCc3cnn(-c4cccc(Cl)c4)c3)C[C@@H]12 | 0 | 4 | -1 | -8
N[C@@H](Cc1ccccc1)c1nc2ccc(-c3ccncc3)cc2c(=O)[nH]1 | -1 | 18 | 0 | 61*
CN(C)N1C(N)=C(C#N)C(c2ccccc2Cl)C2=C1CC(c1ccccc1)CC2=O (stereo not drawn) | 0 | -10 | -2 | 39*
COc1ccc(-c2cc3nc4c(c(N5CCC(O)CC5)n3n2)CCCC4)cc1 | 0 | -3 | 1 | 38*
C/C(=N\NC(=O)c1n[nH]c2c1CCC2)c1ccco1 | 0 | 4 | 0 | 52*
CCCOC(=O)C1=C(C)NC2=C(C(=O)CC(c3ccccc3)C2)C1c1ccc(CC)cc1 (stereo not drawn) | 1 | 12 | 2 | 9
O=C(NCC1CCCO1)c1ccc2c(=O)n(Cc3ccco3)c(SCC(=O)N3CCN(c4ccccc4)CC3)nc2c1 (stereo not drawn) | 0 | -2 | 0 | 35*
NC(=O)c1ccccc1Nc1cc(Oc2ccc(N3CCNCC3)cc2)ncc1C(F)(F)F | 1 | -13 | -2 | 3
CCOc1cccc(C2NC(C)(C(=O)O)C3C(=O)N(c4ccccc4OC)C(=O)C23)c1O (stereo not drawn) | 0 | -7 | 1 | -7
CC(C)(C)c1ccccc1Nc1ncnc2sccc12 | 0 | -8 | 1 | 2
COCc1nc2c([nH]1)C(c1ccc(Cl)cc1)c1nc(N)oc1-2 (stereo not drawn) | 0 | 8 | 0 | 5
COc1ccc2c(c1)-c1cc(Cl)ccc1S(=O)(=O)N2S(=O)(=O)c1ccc(C)cc1 | 0 | 5 | 0 | 2
COc1cc(OC)cc(C(=O)N2CCN(C3CCC(c4ccccc4)CC3)CC2)c1 (stereo not drawn) | 1 | 34 | -1 | 13
CC1=C(C(=O)OC2CCCCC2)C(c2ccc([N+](=O)[O-])cc2)C2=C(CCCC2=O)N1 (stereo not drawn) | 0 | -3 | 0 | 3
O=C(Nc1c2c(nn1-c1ccc([N+](=O)[O-])cc1)CS(=O)(=O)C2)c1ccc(Cl)cc1 | 1 | 19 | 1 | 6
c1ccc2oc(-c3ccc(-c4nc5ccccc5o4)cc3)nc2c1 | 0 | 7 | -1 | 2
Cc1cc(N2CCCCC2)nc(NCCNC(=O)/C=C/c2ccccc2)n1 | 0 | -1 | -2 | 38*
Cc1ccc(-n2c(-c3ccc(Cl)cc3)c[n+]3c2CCC3)cc1 | 0 | -6 | 2 | 64*
CC(=O)c1ccccc1OCCCN1CCOCC1 | 0 | 31 | -1 | 6
c1cc2c(cc1CN1CCOCC1)CN(C1CCOCC1)CCO2 | 0 | 12 | 1 | -3
O=C(O)CC(NCc1ccco1)C(=O)NCc1ccccc1 (stereo not drawn) | 0 | 18 | -3 | 6
N/C(=N\N=C\c1c(O)ccc2ccccc12)c1ccccn1 | -1 | 11 | -2 | 60*
SMILES | FBW7 act | MITF primary | GPR151 activ | TEAD-YAP block
Cc1ccc(/C=C2\SC(=S)N(/N=C/c3cc([N+](=O)[O-])ccc3O)C2=O)o1 | -1 | 74* | 0 | 3
O=C(CN1C(=O)CSC1=O)c1ccc(Cl)cc1 | 0 | -6 | 1 | 0
COc1ccc(CC(=O)c2ccc(O)cc2O)cc1 | 0 | -4 | 0 | 34*!
Oc1ccc(CCNc2cc(Nc3ncccn3)ncn2)cc1 | 1 | -13 | 0 | 42*
C#CCN1C(=O)C(=O)c2cc(Br)ccc21 | 1 | 14 | 1 | 53*
Cc1ccc(NC(=O)CN2C(=O)N/C(=C/c3cccn3-c3ccc(C(=O)O)cc3)C2=O)cc1 | 0 | 79* | 0 | 1
CC1CCCCN1C(=O)CSc1nnc(-c2ccc3c(c2)OCO3)o1 (stereo not drawn) | 0 | 3 | 3 | -3
COc1cc(C)c(/C=C2/NC(=O)NC2=O)cc1C(C)C | 0 | -4 | 2 | 44*
COc1ccccc1/C=C/C(=O)Nc1ccc2[nH]ncc2c1 | 0 | -5 | 0 | 35*
Cc1ccc(NC(=O)COc2c(C)cccc2C)c(Br)c1 | 2.5* | 21 | -1 | -17
O=C1C(NC2CCCC2)=C(N2CCCCC2)C(=O)c2ccccc21 | 0 | 11 | -2 | 86*
CCC(=O)NNC(=O)C(C)Oc1ccc(Cl)cc1Cl (stereo not drawn) | 0 | 11 | 1 | -9
Cc1nc(N)sc1-c1csc(Nc2cccc(C(F)(F)F)c2)n1 | 0 | 52* | 0 | -8
Cc1cc2nc(N3CCCN(Cc4c(C)nc5sccn45)CC3)nc(C)c2cc1C | 0 | 4 | 2 | 32*
CCOC(=O)C(NC(=O)CCn1c(=S)oc2ccccc21)C(=O)OCC | 0 | -2 | 0 | 1
